# Source: paper PMC5540273 (PLoS ONE, 2017)
# Where two headings read alike, the source gives them in different places.
# Columns and labels:
# MEK5 = tested on: T1, MEK5; details: concentration: 1 μM,replicates: in singlicate; n = 1
# T1 construct: gene MAP2K5
# MEK6 = tested on: T2, MEK6; details: concentration: 1 μM,replicates: in singlicate; n = 1
# T2 construct: gene MAP2K6
# MELK = details: concentration: 1 μM,replicates: in singlicate; n = 1
# MERTK = details: concentration: 1 μM,replicates: in singlicate; n = 1
# MET = details: n = 1
# MINK = tested on: T3, MINK; details: concentration: 1 μM,replicates: in singlicate; n = 1
# T3 construct: gene MINK1
# MKK7 = details: concentration: 1 μM,replicates: in singlicate; n = 1
# MKNK1 = details: concentration: 1 μM,replicates: in singlicate; n = 1
# MKNK2 = details: concentration: 1 μM,replicates: in singlicate; n = 1
# MLCK = tested on: T4, MLCK; details: concentration: 1 μM,replicates: in singlicate; n = 1
# T4 construct: gene MYLK3
# MLK1 = tested on: T5, MLK1; details: concentration: 1 μM,replicates: in singlicate; n = 1
# T5 construct: gene MAP3K9
# MLK2 = details: concentration: 1 μM,replicates: in singlicate; n = 1
# MLK3 = details: concentration: 1 μM,replicates: in singlicate; n = 1
# MRCKA = details: concentration: 1 μM,replicates: in singlicate; n = 1
# MRCKB = tested on: T6, MRCKB; details: concentration: 1 μM,replicates: in singlicate; n = 1
# T6 construct: gene CDC42BPB
# MST1R = details: concentration: 1 μM,replicates: in singlicate; n = 1
# MST1 = tested on: T7, MST1; details: concentration: 1 μM,replicates: in singlicate; n = 1
# T7 construct: gene STK4
# MST2 = tested on: T8, MST2; details: concentration: 1 μM,replicates: in singlicate; n = 1
# T8 construct: gene STK3
# MST3 = tested on: T9, MST3; details: concentration: 1 μM,replicates: in singlicate; n = 1
# T9 construct: gene STK24
# MST4 = details: concentration: 1 μM,replicates: in singlicate; n = 1
# [1] = concentration: 1 μM,replicates: in singlicate
# 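Also: KINOMEscan kinase panel screen.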
smiles,measurement,setting,value
NC(=O)c1ccc(-c2cc3ncnc(SCC(=O)O)c3s2)cc1,%Inh,MEK5,38%
same,%Inh,MEK6,0%
same,%Inh,MELK,0%
same,%Inh,MERTK,0%
same,%Inh,MET; [1],0%
same,%Inh,MINK,39%
same,%Inh,MKK7,0%
same,%Inh,MKNK1,6%
same,%Inh,MKNK2,28%
same,%Inh,MLCK,12%
same,%Inh,MLK1,0%
same,%Inh,MLK2,0%
same,%Inh,MLK3,0%
same,%Inh,MRCKA,0%
same,%Inh,MRCKB,0%
same,%Inh,MST1R,21%
same,%Inh,MST1,0%
same,%Inh,MST2,0%
same,%Inh,MST3,0%
same,%Inh,MST4,0%
COc1cc2nccc(Nc3ccc(Oc4ccccc4)cc3)c2cc1OC.Cl [GI261656],%Inh,MEK5,99.9%
same,%Inh,MEK6,0%
same,%Inh,MELK,3%
same,%Inh,MERTK,12%
same,%Inh,MET; [1],0%
same,%Inh,MINK,0%
same,%Inh,MKK7,0%
same,%Inh,MKNK1,0%
same,%Inh,MKNK2,27%
same,%Inh,MLCK,0%
same,%Inh,MLK1,0%
same,%Inh,MLK2,0%
same,%Inh,MLK3,15%
same,%Inh,MRCKA,0%
same,%Inh,MRCKB,0%
same,%Inh,MST1R,30%
same,%Inh,MST1,0%
same,%Inh,MST2,0%
same,%Inh,MST3,0%
same,%Inh,MST4,0%
Nc1nccc(-c2ccc3c(N)n[nH]c3c2)n1 [GSK1034945],%Inh,MEK5,38%
same,%Inh,MEK6,0%
same,%Inh,MELK,24%
same,%Inh,MERTK,16%
same,%Inh,MET; [1],0%
same,%Inh,MINK,47%
same,%Inh,MKK7,0%
same,%Inh,MKNK1,11%
same,%Inh,MKNK2,86%
same,%Inh,MLCK,96.1%
same,%Inh,MLK1,0%
same,%Inh,MLK2,0%
same,%Inh,MLK3,0%
same,%Inh,MRCKA,11%
same,%Inh,MRCKB,5%
same,%Inh,MST1R,27%
same,%Inh,MST1,3%
same,%Inh,MST2,0%
same,%Inh,MST3,0%
same,%Inh,MST4,0%
Cn1ccc2ncnc(Oc3ccc(NC(=O)Nc4ccnc(C(F)(F)F)c4)c(Cl)c3)c21,%Inh,MEK5,9%
same,%Inh,MEK6,0%
same,%Inh,MELK,0%
same,%Inh,MERTK,23%
same,%Inh,MET; [1],2%
same,%Inh,MINK,0%
same,%Inh,MKK7,0%
same,%Inh,MKNK1,0%
same,%Inh,MKNK2,0%
same,%Inh,MLCK,0%
same,%Inh,MLK1,8%
same,%Inh,MLK2,0%
same,%Inh,MLK3,0%
same,%Inh,MRCKA,0%
same,%Inh,MRCKB,0%
same,%Inh,MST1R,32%
same,%Inh,MST1,83%
same,%Inh,MST2,0%
same,%Inh,MST3,9%
same,%Inh,MST4,0%
O=C1NCCc2[nH]c(-c3ccncc3)cc21,%Inh,MEK5,35%
same,%Inh,MEK6,25%
same,%Inh,MELK,21%
same,%Inh,MERTK,0%
same,%Inh,MET; 1 µM,33%
same,%Inh,MINK,55%
same,%Inh,MKK7,0%
same,%Inh,MKNK1,13%
same,%Inh,MKNK2,23%
same,%Inh,MLCK,58%
same,%Inh,MLK1,0%
same,%Inh,MLK2,0%
same,%Inh,MLK3,13%
same,%Inh,MRCKA,0%
same,%Inh,MRCKB,0%
same,%Inh,MST1R,51%
same,%Inh,MST1,3%
same,%Inh,MST2,20%
same,%Inh,MST3,23%
same,%Inh,MST4,0%
C[C@@H]1CCN(C(=O)N2CCCC2)C[C@@H]1N(C)c1ncnc2[nH]ccc12,%Inh,MEK5,38%
same,%Inh,MEK6,20%
same,%Inh,MELK,13%
same,%Inh,MERTK,0%
same,%Inh,MET; [1],0%
same,%Inh,MINK,30%
same,%Inh,MKK7,0%
same,%Inh,MKNK1,0%
same,%Inh,MKNK2,58%
same,%Inh,MLCK,0%
same,%Inh,MLK1,97.4%
same,%Inh,MLK2,33%
same,%Inh,MLK3,67%
same,%Inh,MRCKA,0%
same,%Inh,MRCKB,0%
same,%Inh,MST1R,8%
same,%Inh,MST1,100%
same,%Inh,MST2,23%
same,%Inh,MST3,25%
same,%Inh,MST4,0%
Cc1nnc(-c2ccc3occ(-c4ccc(S(C)=O)cc4)c3n2)o1 (stereo not drawn),%Inh,MEK5,0%
same,%Inh,MEK6,0%
same,%Inh,MELK,0%
same,%Inh,MERTK,0%
same,%Inh,MET; [1],0%
same,%Inh,MINK,0%
same,%Inh,MKK7,0%
same,%Inh,MKNK1,0%
same,%Inh,MKNK2,0%
same,%Inh,MLCK,0%
same,%Inh,MLK1,0%
same,%Inh,MLK2,0%
same,%Inh,MLK3,0%
same,%Inh,MRCKA,0%
same,%Inh,MRCKB,43%
same,%Inh,MST1R,2%
same,%Inh,MST1,0%
same,%Inh,MST2,0%
same,%Inh,MST3,0%
same,%Inh,MST4,0%
C[C@@H]1CNc2c(sc3ccc4nc(-c5ccc(O)cc5)ccc4c23)C(=O)N1,%Inh,MEK5,67%
same,%Inh,MEK6,13%
same,%Inh,MELK,0%
same,%Inh,MERTK,62%
same,%Inh,MET; [1],92.7%
same,%Inh,MINK,61%
same,%Inh,MKK7,0%
same,%Inh,MKNK1,27%
same,%Inh,MKNK2,34%
same,%Inh,MLCK,52%
same,%Inh,MLK1,0%
same,%Inh,MLK2,9%
same,%Inh,MLK3,0%
same,%Inh,MRCKA,0%
same,%Inh,MRCKB,0%
same,%Inh,MST1R,23%
same,%Inh,MST1,0%
same,%Inh,MST2,42%
same,%Inh,MST3,25%
same,%Inh,MST4,0%
Cn1ccc2ncnc(Oc3ccc(NC(=O)Nc4cccc(C(F)(F)F)c4)c(F)c3)c21,%Inh,MEK5,35%
same,%Inh,MEK6,0%
same,%Inh,MELK,10%
same,%Inh,MERTK,98%
same,%Inh,MET; [1],50%
same,%Inh,MINK,0%
same,%Inh,MKK7,0%
same,%Inh,MKNK1,18%
same,%Inh,MKNK2,89%
same,%Inh,MLCK,0%
same,%Inh,MLK1,21%
same,%Inh,MLK2,0%
same,%Inh,MLK3,32%
same,%Inh,MRCKA,4%
same,%Inh,MRCKB,0%
same,%Inh,MST1R,19%
same,%Inh,MST1,0%
same,%Inh,MST2,0%
same,%Inh,MST3,0%
same,%Inh,MST4,0%
